HER2 expr 66K: inhibitors of Her2 protein expression, primary screen, SKBR-3 cells, AlphaScreen, 66K library. Receptor tyrosine-protein kinase erbB-2 (Homo sapiens), P04626. SKBR-3 HER2 protein level, 18-24 h; hits give low values. HER2 level % of control, % at 10 µM. 65,000 compounds, 0.69% hits. AID 645, 2007;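 active means HER2 level under 5% of the carrier-only control; inconclusive means no clear call, values can overlap the other calls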;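 further: lower value means stronger loss of Her2 protein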
M1 antagonist: antagonists of rat M1 muscarinic receptor. 64,000 compounds, 3.4% hits. Muscarinic acetylcholine receptor M1 (Rattus norvegicus), P08482. CHO-M1 cells, Fluo-4 calcium, ACh EC80 antagonist mode; hits give low values. AID 628, 2007. B-score at 10 µM;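 active means calcium fluorescence response, raw or row-and-column corrected B-score, differing from the plate sample mean either way at a set confidence level, mostly lower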
PLAP activator: PLAP enzyme activators, biochemical, luminescence, HTS; purified PLAP enzyme, luminescent substrate read-out; hits give high values; 96,000 compounds, 1.2% hits; Alkaline phosphatase, placental type (Homo sapiens), P05187; activation fold at 20 µM; in the data active means activation fold above about 2
M1 ag: M1 muscarinic receptor agonists, primary screen, CHO-M1 cells, Fluo-4 calcium, agonist mode | AID 626, 2007 | B-score at 10 µM | Muscarinic acetylcholine receptor M1 | Fluo-4 calcium fluorescence; hits give high values | 64,000 compounds, 3% hits;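 active means fluorescence rise, raw or as B-score row- and column-corrected plate score, outside the 99.7% band of its plate's samples, either direction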
Cav32 inh: Cav3.2 calcium influx blockers – cell-based, Fluo-4 calcium fluorescence, FDSS, MLSMR library, primary screen; Cav3.2-expressing cells; hits give low values; AID 449739, 2010; B-score at 10 µM; 100,000 compounds, 4% hits; Voltage-dependent T-type calcium channel subunit alpha-1H (Homo sapiens), O95180;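 active means single-dose well whose peak fluorescence ratio is a statistical outlier from its plate by either plate-standardised score or position-corrected B-score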
Target sequence (O95180 whole entry, looked up): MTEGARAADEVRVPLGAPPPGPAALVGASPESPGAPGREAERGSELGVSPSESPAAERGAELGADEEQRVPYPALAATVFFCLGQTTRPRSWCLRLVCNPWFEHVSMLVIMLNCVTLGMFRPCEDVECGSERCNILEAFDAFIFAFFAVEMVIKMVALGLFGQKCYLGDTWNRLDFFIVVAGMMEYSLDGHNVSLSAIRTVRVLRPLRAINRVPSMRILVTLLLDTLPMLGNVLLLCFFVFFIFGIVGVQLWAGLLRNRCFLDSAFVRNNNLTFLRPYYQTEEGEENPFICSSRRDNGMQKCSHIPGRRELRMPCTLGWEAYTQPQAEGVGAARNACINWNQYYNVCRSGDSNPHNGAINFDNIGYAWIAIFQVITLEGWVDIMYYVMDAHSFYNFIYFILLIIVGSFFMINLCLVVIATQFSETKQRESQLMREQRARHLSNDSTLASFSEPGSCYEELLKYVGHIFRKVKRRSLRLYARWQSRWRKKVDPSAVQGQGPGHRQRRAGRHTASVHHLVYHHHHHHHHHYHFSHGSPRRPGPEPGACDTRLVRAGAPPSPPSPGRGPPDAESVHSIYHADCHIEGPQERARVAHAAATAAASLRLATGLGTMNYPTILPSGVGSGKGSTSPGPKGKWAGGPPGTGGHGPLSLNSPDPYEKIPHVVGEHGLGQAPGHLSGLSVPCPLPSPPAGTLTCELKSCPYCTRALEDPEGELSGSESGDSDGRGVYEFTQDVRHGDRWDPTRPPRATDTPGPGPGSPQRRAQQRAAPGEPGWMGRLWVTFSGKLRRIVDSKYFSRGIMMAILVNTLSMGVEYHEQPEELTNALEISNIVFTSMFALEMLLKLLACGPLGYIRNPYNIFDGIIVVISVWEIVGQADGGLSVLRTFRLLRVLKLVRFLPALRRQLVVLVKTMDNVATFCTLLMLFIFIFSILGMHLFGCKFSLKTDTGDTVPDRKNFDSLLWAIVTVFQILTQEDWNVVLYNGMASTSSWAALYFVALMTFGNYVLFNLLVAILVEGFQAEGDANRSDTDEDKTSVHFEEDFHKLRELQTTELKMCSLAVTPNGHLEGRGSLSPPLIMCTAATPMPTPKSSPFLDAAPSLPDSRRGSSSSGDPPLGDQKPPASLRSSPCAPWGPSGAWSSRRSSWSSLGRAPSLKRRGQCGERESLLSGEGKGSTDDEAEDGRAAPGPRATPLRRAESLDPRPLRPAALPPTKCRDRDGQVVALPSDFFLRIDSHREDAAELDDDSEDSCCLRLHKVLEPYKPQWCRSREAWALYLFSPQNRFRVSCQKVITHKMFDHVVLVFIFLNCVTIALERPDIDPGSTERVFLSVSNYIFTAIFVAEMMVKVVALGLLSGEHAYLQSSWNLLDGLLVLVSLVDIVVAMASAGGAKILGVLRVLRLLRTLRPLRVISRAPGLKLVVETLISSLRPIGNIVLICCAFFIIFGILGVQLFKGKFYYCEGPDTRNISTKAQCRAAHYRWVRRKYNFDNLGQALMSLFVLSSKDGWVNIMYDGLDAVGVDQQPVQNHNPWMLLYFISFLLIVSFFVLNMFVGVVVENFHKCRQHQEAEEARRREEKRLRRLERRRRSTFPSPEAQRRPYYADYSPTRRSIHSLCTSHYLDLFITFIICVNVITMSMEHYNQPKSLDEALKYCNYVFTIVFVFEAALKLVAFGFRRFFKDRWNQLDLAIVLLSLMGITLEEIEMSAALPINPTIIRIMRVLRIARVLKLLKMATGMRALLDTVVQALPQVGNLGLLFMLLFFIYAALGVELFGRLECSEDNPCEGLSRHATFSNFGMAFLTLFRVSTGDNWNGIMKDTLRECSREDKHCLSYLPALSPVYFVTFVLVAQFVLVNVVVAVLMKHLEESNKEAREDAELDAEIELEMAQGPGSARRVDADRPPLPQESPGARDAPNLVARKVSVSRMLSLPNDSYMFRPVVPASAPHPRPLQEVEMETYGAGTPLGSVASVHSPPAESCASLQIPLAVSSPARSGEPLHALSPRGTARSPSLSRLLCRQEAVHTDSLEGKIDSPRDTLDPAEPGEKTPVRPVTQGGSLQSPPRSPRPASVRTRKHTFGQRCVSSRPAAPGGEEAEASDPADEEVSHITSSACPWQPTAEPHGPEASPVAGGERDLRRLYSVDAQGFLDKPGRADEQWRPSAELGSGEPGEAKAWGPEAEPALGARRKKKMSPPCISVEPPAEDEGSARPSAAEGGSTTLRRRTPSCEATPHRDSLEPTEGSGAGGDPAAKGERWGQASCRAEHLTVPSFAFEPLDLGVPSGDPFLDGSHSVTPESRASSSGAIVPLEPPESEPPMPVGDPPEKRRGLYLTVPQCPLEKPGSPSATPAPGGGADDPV
M1 ag confirm: rat M1 muscarinic receptor agonists, confirmation, CHO-M1 cells, Fluo-4 calcium, duplicate retest; shares compounds with M1 ag; Fluo-4 calcium fluorescence, agonist mode; actives lie on both sides; fluorescence change (max-min) at 10 µM; 1,700 compounds, 19% hits;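 active means fluorescence change differs from the solvent-only DMSO control mean at a set confidence level in both duplicate runs; inconclusive means differs from solvent-only control mean in just one of two runs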;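 further: an EC20 dose of acetylcholine follows compound addition during the same imaging run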
M4 ag counter: agonist activity at rat M4 receptor, confirmation, counter-screen for M1 allosteric modulator project, cell-based, agonist mode. shares compounds with M1 ag. CHO M4/Gqi5 cells, Fluo-4 calcium fluorescence; actives lie on both sides. fluorescence change (max-min) at 10 µM. 1,700 compounds, 9% hits. AID 1741, 2009;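 active means fluorescence change differing from the plate's solvent-only control wells at 99.7% confidence in both duplicates, whether higher or lower; inconclusive means differs from solvent controls in only one of two duplicates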
Hits are given with their value; - = inactive; ? = inconclusive; . = no result shown. In the library only some 7.9% were active in any assay of this set; here they are far more common.

SMILES	HER2 expr 66K	M1 antagonist	PLAP activator	M1 ag	Cav32 inh	M1 ag confirm	M4 ag counter
O=C(N1CCCC1)n1c(Cc2ccccc2)nc2ccccc21	-	-	-	6.38	-	?	-82.3
CC(C(=O)NCC1CCCO1)n1cccc1C(=O)c1ccccc1 (centres undefined)	-	2.26	-	20.9	-	-	?
COc1ccc(CCNc2c(C)c(C)nc3ncnn23)cc1	-	-1.2	-	3.3	-	-	-
c1csc(CCNc2ncnc3sc4c(c23)CCC4)c1	-	-1.34	-	3.92	.	-	-
CC(=O)Nc1cccc(NC(=O)CSc2nnc(Cc3cccn3C)n2-c2ccc(C)cc2)c1	-	-	-	-	-	.	.
Cc1ccccc1Cn1ccc(NC(=O)c2cnn3c2NC(c2ccccc2)CC3C(F)(F)F)n1 (centres undefined)	.	.	-	.	-	.	.
CC(=O)N1CCN(C2=Nc3cccc4cccc2c34)CC1	-	-	-	9.47	-	101	92.1
Cc1nn(C(=O)c2ccc3c(c2)OCO3)c(N)c1-c1ccccc1	-	-	-	-	-	.	.
CCOC(=O)N1CCC(NC(=O)C2CCCN(Cc3nc(-c4cccc(Cl)c4)oc3C)C2)CC1 (centres undefined)	-	-4.4	-	10	-	-	-
O=C(Nc1ccc(N2CCOCC2)c(Cl)c1)c1ccc(Br)o1	-	-2.5	-	11	-	-	-
COc1cccc(=O)c2c(C)n(C)c(C)c12	-	-	-	-	-	.	.
Cc1cccc(Sc2c(C=O)c3ccccc3n2C)c1	.	.	-	.	-	.	.
O=c1c2ccccc2nc2n1CCN2Cc1ccc(Cl)cc1	-	-	-	5.6	-	?	-
COc1ccc(CCn2c(-c3ccco3)nc3ccccc3c2=O)cc1OC	-	-2.1	-	11	-	?	-73
CC(C)C(=O)NCCc1nc(-c2ccc(Cl)cc2)no1	.	.	.	.	-	.	.
CCC1CCCCN1Cc1nc2c(c(=O)n(C)c(=O)n2C)n1Cc1cccc2ccccc12 (centres undefined)	-	-	-	-	-	.	.
CCc1nnc(N2CCN(c3ncnc4c3oc3ccccc34)CC2)s1	-	-4	-	9.9	-	-	-
COc1ccc(OC)c(CC(NC(C)=O)C(=O)NC2CCN(c3nc(C)cc(C)c3C#N)CC2)c1 (centres undefined)	-	-	-	-	.	.	.
COc1ccc(-c2nc(NC(=O)C3CCN(c4nc5ccccc5o4)CC3)sc2C)cc1	-	-	-	-	-	.	.
CCOC(=O)C1=C2SCCN2C(=O)C(C#N)C1(C)C (centres undefined)	-	-	-	3.5	-	-	-
Cc1cccc(C)c1NC(=O)N1C2CCCC1CC(NC(=O)C(C)(C)C)C2 (centres undefined)	-	-	-	-	-	.	.
N#C/C(=C1\C(=O)Nc2c(Cl)cc(Cl)cc21)c1nnc2n1CCCCC2	.	.	-	.	-	.	.
COc1cc(C2c3c(oc4ccccc4c3=O)C(=O)N2Cc2ccncc2)ccc1O (centres undefined)	-	-	-	-	-	.	.
COc1ccc(OC)c(NC(=O)Cc2coc3ccc4ccccc4c23)c1	.	.	-	.	-	.	.
Cn1cc(C(=O)c2ccccc2)cc1-c1nc2ccccc2n1C	-	-	-	6.5	-	-	-
SMILES	HER2 expr 66K	M1 antagonist	PLAP activator	M1 ag	Cav32 inh	M1 ag confirm	M4 ag counter
CC(=O)OCn1nnc2ccccc2c1=O	-	-	.	-	-	.	.
COc1ccc(-n2c(SCC(=O)N3CCCC3)nc3c([nH]c4ccccc43)c2=O)cc1	-	-	.	-	.	.	.
Cc1ccc(OCC(=O)Nc2ccc(-c3nc4ncccc4o3)cc2)c(C)c1	-	-	-	3.3	-	?	-
CCN1CCN(S(=O)(=O)c2cc(OC)ccc2OC)CC1	-	-	-	-	-	.	.
CCN1CCN(Cc2ccc(NC(=O)Nc3ccccc3)cc2)CC1	-	-	-	6.51	-	-	-
CN1CCN(c2ccc([N+](=O)[O-])c(-n3nc(-c4ccccc4)c4ccccc4c3=O)c2)CC1	.	.	-	.	-	.	.
CCOC(=O)N1CCC(NCCNC(=O)c2ccc(Cl)cc2)CC1	-	-	-	18	-	115	-
CCCc1cc(=O)oc2cc3occ(C)c3cc12	-	-	-	2.7	-	-	?
COc1ccc(CCNC(=O)c2ccccc2NC(=O)c2ccco2)cc1OC	-	-	-	3.97	-	?	-77.5
COc1ccc2c(c1OC)C(=O)N1c3ccccc3C(=O)N(c3ccccc3F)C21 (centres undefined)	-	-	-	9.3	-	-26	-92
Cc1nc(SCC(=O)N2CCN(c3ccccc3)CC2)c2c(=O)n(C)c(=O)n(C)c2n1	-	-	.	-	.	.	.
CCC(=O)N1CCN(c2ccccc2NC(=O)c2cccc(C)c2)CC1	-	-	-	9.81	-	-	?
CCOc1ccc(NC2=NCC(=O)N2Cc2cccs2)cc1	.	.	-	.	-	.	.
O=c1[nH]c2c(s1)C=Nc1ccccc1N2	-	-	-	69	-	249	227
CCC(=O)NS(=O)(=O)c1ccc(-c2c(-c3ccccc3)noc2C)cc1	.	.	.	.	-	.	.
O=C(CCS(=O)(=O)Cc1ccccc1)NCC1CCCO1 (centres undefined)	-	-	-	-	-	.	.
CCOC(=O)C1CCN(c2ncnc3c2oc2ccccc23)CC1	-	-	-	-	-	.	.
O=C(Cc1ccccc1)NCC1CCCO1 (centres undefined)	.	.	-	.	-	.	.
CS(=O)(=O)N(CC(=O)NCc1ccncc1)Cc1ccc(Cl)cc1	-	-	-	2.16	-	-	-
CCO/C(C)=N/n1c2nc3ccccc3nc2c2c(=O)n(C3CCCC3)c(C)nc21	-	-	-	9.4	-	?	-
CN1C=CC(=C2C(=O)c3ccccc3C2=O)C=C1	-	2.6	-	33	-	-	?
Nc1cc(Cl)ccc1N1CCOCC1	-	-	-	-	-	.	.
N=c1c(C(=O)NCc2ccco2)cc2c(=O)n3ccccc3nc2n1CCc1ccccc1	-	-	-	9.6	-	-	-
COc1ccc(NC(=O)c2ccccc2NC(=O)c2ccco2)c(OC)c1	-	-	-	7.72	-	?	-
CCOC(=O)C(O)(CC(=O)c1ccc(OC)cc1)C(F)(F)F (centres undefined)	.	.	.	.	-	.	.

Compound activity from PubChem.
